Reference: PubChem BioAssay AID588651 (The Scripps Research Institute Molecular Screening Center, 2011)
Active and inactive are the calls of the source. Cut-off read from the data, not from the text of the source: active = inhibition above about 65%; inactive = the rest.

Tested on: Fam108b
Test: Fam108b inhibitors and proteome off-target selectivity – biochemical, gel-based ABPP, recombinant soluble Fam108b, HTS hits, complex proteome, late-stage follow-up (AID 588651);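 note: Fam108b spiked into mouse brain membrane proteome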
Details: FP-rhodamine labeling in proteome, at 20 µM, stronger effect = higher value

Q: With `C[n+]1c(-c2ccccc2)c2cc(N)ccc2c2ccc(N)cc21` as the compound, how does the inhibition read?
A: 0% (inactive)

Q: How did the inhibition turn out when `Cc1ccccc1N1C(=O)/C(=C/c2ccco2)C(=O)NC1=S` was run?
A: 0% (inactive)

Q: With `NC(Cc1cc(O)c(O)cc1O)C(=O)O` (stereo not drawn) as the compound, how does the inhibition read?
A: 0% (inactive)
